# The list is not random: actives were taken first. Their share in the collection is about 3.7%.
# BoNT F protease – BoNT F light chain protease inhibition | Multiplex microsphere protease cleavage assay, flow cytometry | inhibition, % at 10 µM | actives 0.22% (n = 360,000) | AID 588497; in the data active means inhibition above about 35%, passing the limit was not always enough; inconclusive means no clear call, values can overlap the other calls
# Bead autofluor – compound fluorescence in toxin protease inhibitor counterscreen | compound autofluorescence counterscreen, microsphere flow cytometry; stronger effect = higher value | fluorescence intensity (concentration not given with the values) | actives 3.1% (n = 360,000) | AID 624483; in the data active means fluorescence intensity above about 16000; inconclusive means no clear call, values can overlap the other calls
# Anthrax LF inh2 – anthrax lethal factor protease inhibition. actives 0.12% (n = 360,000). inhibition, % at 10 µM. P15917. multiplex microsphere protease cleavage assay, LF
# BoNT A protease – blocks Botulinum neurotoxin A light chain protease; multiplex microsphere protease substrate cleavage, flow cytometry; inhibition, % at 10 µM; actives 0.17% (n = 360,000)
# MazEF act – MazEF (E. coli) toxin RNase activation. FAM/BHQ RNA-DNA oligo cleavage fluorescence, 5 h. activation, % at 20 µM. actives 0.32% (n = 350,000). AID 504720; in the data active means activation above about 50%
# Target sequence (P0AE70 whole entry, looked up): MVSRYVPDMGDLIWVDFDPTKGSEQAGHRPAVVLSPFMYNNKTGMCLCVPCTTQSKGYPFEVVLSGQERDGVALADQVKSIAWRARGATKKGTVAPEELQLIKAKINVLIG
# A number is an active result; . = inactive; ? = inconclusive; / = no result shown. Unless noted, no stated cut-off is given here; in the data, active means inhibition above about 30%; inconclusive means no clear call, values can overlap the other calls; inactive means below that.
SMILES,BoNT F protease,Bead autofluor,Anthrax LF inh2,BoNT A protease,MazEF act
CCOc1ccc2nc(N3CCCCCC3)sc2c1,.,16527,.,.,.
Brc1ccc(OCc2ccccc2)c(CNCc2ccncc2)c1,.,16749,.,.,.
Cc1cccc2sc(NC(=O)CSCc3ccccc3)nc12,.,23019,.,?,.
O=C(Nc1ccccc1)c1ccn[nH]1,.,.,.,.,.
CCCN(CCC)CCNC(=O)C1c2ccccc2C(=O)N2CCc3ccccc3C12 (configuration not stated),.,.,.,.,.
Cc1ccc(C#N)c(SCc2cc3c(cc2Cl)OCO3)n1,.,.,.,.,58.9
O=S(=O)(NCc1nnnn1-c1ccc(F)cc1)c1ccc(F)cc1,.,.,.,.,.
CCOc1cccc(-c2nnc(SCC(=O)Nc3cc(OC)cc(OC)c3)n2N)c1,.,22656,.,?,.
COc1cc(C(=O)NCCSc2ccc(Br)cc2)cc(OC)c1OC,.,18300,.,.,.
COc1c(C)cc(C(O)c2ncc(-c3ccccc3C(F)(F)F)[nH]2)cc1C (configuration not stated),.,.,.,.,/
CC(C)CC(N)c1csc(Nc2ncccn2)n1 (configuration not stated),.,.,.,.,/
O=C(C1CC(c2ccccc2O)=NO1)N1CCC2(CC1)OCCO2 (configuration not stated),.,20077,.,.,.
O=Cc1cn(Cc2ccc(F)cc2)c2ccccc12,.,.,.,.,.
O=C(NCc1cccnc1)c1sc2ccccc2c1Cl,.,24841,.,?,.
CCc1ccc(N2C(=O)/C(=C/c3cccs3)N(CC(=O)OC)C2=S)cc1,.,23041,.,?,.
O=C(COC(=O)c1cccnc1Nc1ccccc1F)NCCN1C(=O)CSC1=O,69,.,.,.,.
O=C(O)CN1C(=O)/C(=C/C=C/c2ccccc2)SC1=S,.,.,.,.,.
Cc1cccc(-c2nc(CSCC(=O)N3CCN(c4ccccn4)CC3)c(C)o2)c1,.,16627,.,.,.
COc1ccc(OS(=O)(=O)c2ccc(N3C(=O)CCC3=O)cc2)cc1,.,.,.,.,.
c1ccc2c(c1)OCC(c1nn3c(Cn4nnc5ccccc54)nnc3s1)O2 (configuration not stated),.,16268,.,?,.
CCCCn1nnnc1NCc1ccc(C)cc1,.,.,.,.,.
CN(CC(=O)Nc1cccc(F)c1)C(=O)CCc1nc2ccccc2c(=O)[nH]1,.,.,.,.,.
O=C(Nc1ccccc1C(=O)NCc1ccccc1)c1ccccc1,.,22302,.,.,.
COc1cc2c(C(=O)N3CCN(C)CC3)c(C)oc2cc1Br,.,19992,.,.,.
Cc1ccc(Oc2cc(-n3nc(C)cc3C)ncn2)cc1,.,22017,.,?,.
SMILES,BoNT F protease,Bead autofluor,Anthrax LF inh2,BoNT A protease,MazEF act
Cc1nc(NC(=O)/C=C/c2ccccc2)sc1C(=O)Nc1ccccc1Cl,.,?,.,.,.
COc1ccc(N(C)S(=O)(=O)c2ccc(Cl)c(C(=O)NNC(=O)c3ccccc3O)c2)cc1,.,.,.,.,.
Nc1ccc(N2CCCCC2)c2nonc12,.,.,.,33,.
Cc1ccc(OCC(=O)N/N=C2\CCOc3c(C)cccc32)cc1,.,22762,.,.,.
O=S(=O)(N/N=C/c1ccc2c(c1)OCCO2)c1ccccc1,.,22257,.,.,.
CCCCCn1c(N)c(-c2nc3ccccc3s2)c2c([N+](=O)[O-])nn(CC)c(=O)c21,.,17846,.,.,.
COCCN(C(=O)COC(=O)c1nc(Cl)ccc1Cl)c1c(N)n(Cc2ccccc2)c(=O)[nH]c1=O,45.6,.,.,.,.
O=C(NCc1ccco1)C1Cc2ccccc2CN1C(=O)c1ccco1 (configuration not stated),.,.,.,.,.
CC(=O)Nc1ccc(S(=O)(=O)NCc2cc(=O)n(C)c(=O)n2C)cc1,.,.,.,.,.
COc1ccc(-c2cc(=O)oc3c(C)c(OC(C)C(C)=O)ccc23)cc1 (configuration not stated),.,.,.,.,.
CC1CCN(S(=O)(=O)c2ccc(NC(=O)CSc3nnnn3C)cc2)CC1,.,23542,.,.,.
O=C(NCCC(=O)N1CCN(c2ccccn2)CC1)c1ccc(Cl)cc1,.,.,.,.,.
C=CCn1c(SCC(=O)Nc2cccc3ccccc23)nc(O)c(CC)c1=O,.,.,.,.,.
CCOc1cc(/C=C2\SC(=S)N(Nc3ccccc3)C2=O)ccc1O,.,.,42,39,.
COc1ccc(N(C(=O)C(C)C)S(=O)(=O)c2ccc(Cl)cc2)cc1,.,16342,.,.,.
Cc1nc(Nc2ccccc2)[nH]c(=O)c1CCC(C)C,.,.,.,.,.
CC12C=CC3(CN(Cc4ccccc4)C(=O)C3C1C(=O)NC1CC1)O2 (configuration not stated),.,22134,.,.,.
O=C(Nc1ccc(Cl)cc1)c1csc([C@@H]2O[C@H](CO)[C@@H](O)[C@H]2O)n1,.,.,.,.,/
COc1ccc2nc3cc(Cl)ccc3c(C#N)c2c1,.,.,.,.,142
COc1ccc(C(=O)O/N=C/c2c(C(F)(F)F)nn(C)c2SCc2ccccc2Cl)cc1,.,22636,.,.,.
Cc1cccc(NC(=O)CNC(=O)COc2cccnc2[N+](=O)[O-])c1C,.,.,.,.,.
COC(=O)c1cn[nH]c1NC(=S)Nc1ccc(Cl)c(Cl)c1,.,.,.,.,.
CCOC(=O)c1cccnc1SCC(=O)Nc1ccc(C)cc1,.,.,.,.,.
Cc1ccc(C(=O)N2CCC(Cc3ccccc3)CC2)cc1S(=O)(=O)N1CCOCC1,.,.,.,.,.
Cc1ccc2c(CC(=O)NCC3(N4CCOCC4)CCCCC3)coc2c1C,.,.,.,.,.
SMILES,BoNT F protease,Bead autofluor,Anthrax LF inh2,BoNT A protease,MazEF act
O=C(CSc1nccc(=O)[nH]1)Nc1ccc(Br)c(Cl)c1,.,.,.,.,.
CCOc1cc(-c2noc(CCCC(N)=O)n2)cc(Br)c1OC,.,.,.,.,.
C/C=C(\C)CN1CCN(c2ccccc2)CC1,.,.,.,.,.
CCC(C)(C)NC(=O)CN(Cc1cccs1)C(=O)CNS(=O)(=O)c1ccc(C)cc1,.,16739,.,.,.
O=C(Nc1ccc(OC(F)F)c(Cl)c1)c1cccc(OC(F)F)c1,.,.,.,.,.
NNC(=O)c1oc2nc(-c3ccccc3)cc(-c3ccccc3)c2c1N,.,16851,.,.,.
Cc1csc(=O)n1CCC(=O)OCC(=O)N(C)c1c(N)n(Cc2ccccc2)c(=O)[nH]c1=O,.,.,.,.,.
